This is part of a sample that, as a whole, favours compounds with a hit. Of some 83,000 tested, about 20% had one in any assay.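 Single-dose data. Exposure time 48 hours. Values below 10 considered active.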 Calls of active or inactive are those of the source.
Experiments:
Assay in all cases: NCI-60 one-dose screen, 48 h (100 = growth as untreated, 0 = no growth, -100 = all killed)
Conditions in all cases: 10 µM unless noted
NCI-H23 lung = system: NCI-H23 lung
NCI-H322M lung = system: NCI-H322M lung
HOP-62 NSCLC = system: HOP-62 NSCLC
NCI-H460 lung = system: NCI-H460 lung
HOP-92 NSCLC = system: HOP-92 NSCLC
NCI-H522 lung = system: NCI-H522 lung
A549/ATCC NSCLC = system: A549/ATCC NSCLC
786-0 renal = system: 786-0 renal
COLO 205 colon = system: COLO 205 colon
NCI-H226 lung = system: NCI-H226 lung

Measured: growth

CCN(CC)CCCCNc1ccc(NCCCCN(CC)CC)c2c1C(=O)c1ccccc1C2=O
inactive: NCI-H23 lung 77.5% | NCI-H322M lung 110% | HOP-62 NSCLC 101% | NCI-H460 lung 57.4% | HOP-92 NSCLC 55.5% | NCI-H522 lung 96.6% | A549/ATCC NSCLC 56.6% | 786-0 renal 82% | COLO 205 colon 76.1%

COc1cc(C2CC(=O)c3c(C)nn(-c4nc5ccccc5[nH]4)c3C2)cc(OC)c1OC (stereo not drawn)
active: HOP-92 NSCLC -3.61%
inactive: NCI-H23 lung 86% | NCI-H322M lung 67.8% | HOP-62 NSCLC 32.3% | NCI-H460 lung 73.7% | A549/ATCC NSCLC 59.5% | 786-0 renal 23.8% | COLO 205 colon 126%

Cc1ccc(S(=O)(=O)N(CCc2ccc(Cl)cc2)S(=O)(=O)c2ccc(C)cc2)cc1
inactive: NCI-H226 lung 75.2% | NCI-H322M lung 93.1% | HOP-62 NSCLC 103% | NCI-H460 lung 101% | HOP-92 NSCLC 88.1% | NCI-H522 lung 77.4% | A549/ATCC NSCLC 88.3% | 786-0 renal 94.4% | COLO 205 colon 111%

Cc1ccc2c(c1)n([O-])c1cc(Cl)ccc1[n+]2=O
inactive: NCI-H23 lung 97% | NCI-H322M lung 115% | HOP-62 NSCLC 103% | NCI-H460 lung 114% | HOP-92 NSCLC 81.9% | NCI-H522 lung 89.2% | 786-0 renal 91.3% | COLO 205 colon 108%

Nc1c(C(=O)Nc2ccccc2Cl)sc2nc3c(cc12)CCCCCC3
active: 786-0 renal -55.3%
inactive: NCI-H23 lung 72.4% | NCI-H322M lung 49.2% | HOP-62 NSCLC 27% | NCI-H460 lung 30.8% | HOP-92 NSCLC 39.4% | NCI-H522 lung 58% | A549/ATCC NSCLC 29% | COLO 205 colon 33.8%

Nc1nc(-c2ccc(F)cc2)cc(-c2cnn(-c3ccccc3)n2)n1
inactive: NCI-H23 lung 99.1% | NCI-H322M lung 93.9% | HOP-62 NSCLC 101% | NCI-H460 lung 103% | HOP-92 NSCLC 94.1% | NCI-H522 lung 82.2% | 786-0 renal 107% | COLO 205 colon 105%

C=C1CCC2C3(C)COC(c4ccccc4Br)OC3CCC2(C)C1C/C=C1/C(=O)OCC1OC(C)=O (stereo not drawn)
inactive: NCI-H322M lung 21.7% | HOP-62 NSCLC 11.5% | A549/ATCC NSCLC 22.7%
active: NCI-H23 lung -47.7% | NCI-H460 lung 1.8% | HOP-92 NSCLC 1.59% | NCI-H522 lung -52.7% | 786-0 renal -72.8% | COLO 205 colon -76.7%

COc1cc(/C=N/N(C)C)ccc1O
inactive: NCI-H23 lung 105% | NCI-H322M lung 99.1% | HOP-62 NSCLC 91.4% | NCI-H460 lung 105% | NCI-H522 lung 87.7% | A549/ATCC NSCLC 84.1% | 786-0 renal 109% | COLO 205 colon 108%
active: HOP-92 NSCLC -18.7%

CCN(CC)CCCC(C)Nc1ccnc2c(OC)cccc12 (stereo not drawn)
inactive: NCI-H23 lung 106% | NCI-H322M lung 141% | HOP-62 NSCLC 108% | NCI-H460 lung 125% | HOP-92 NSCLC 130% | NCI-H522 lung 104% | A549/ATCC NSCLC 106% | 786-0 renal 113% | COLO 205 colon 114%

Nc1ccc(N2CCOCC2)cc1
inactive: NCI-H23 lung 86.1% | NCI-H322M lung 91.2% | HOP-62 NSCLC 90.8% | NCI-H460 lung 104% | HOP-92 NSCLC 114% | NCI-H522 lung 94.1% | A549/ATCC NSCLC 110% | 786-0 renal 92.2% | COLO 205 colon 123%

O=C(O)c1c([N+](=O)[O-])cnc2ccccc12
inactive: NCI-H23 lung 91.5% | NCI-H322M lung 96.6% | HOP-62 NSCLC 90.6% | NCI-H460 lung 106% | HOP-92 NSCLC 131% | NCI-H522 lung 100% | A549/ATCC NSCLC 102% | 786-0 renal 105% | COLO 205 colon 121%

COc1ccc(-c2cc(-c3cccnc3)nc3sc4c(=O)n(-c5ccc(C)cc5)nnc4c23)cc1OC
inactive: NCI-H23 lung 98% | NCI-H322M lung 97.6% | HOP-62 NSCLC 95.5% | NCI-H460 lung 100% | HOP-92 NSCLC 74.4% | NCI-H522 lung 101% | A549/ATCC NSCLC 102% | COLO 205 colon 102%

COC1/C=C\OC2(C)Oc3c(C)c(O)c4c(O)c(c(CN(C)CCO)c(O)c4c3C2=O)NC(=O)/C(C)=C\C=C/C(C)C(O)C(C)C(O)C(C)C(OC(C)=O)C1C (stereo not drawn)
inactive: NCI-H23 lung 91.9% | NCI-H322M lung 97.8% | HOP-62 NSCLC 89.7% | NCI-H460 lung 103% | HOP-92 NSCLC 115% | NCI-H522 lung 87.8% | A549/ATCC NSCLC 116% | 786-0 renal 95.9% | COLO 205 colon 108%

O=C1C(=O)N(CCCCn2cc(CO)nn2)c2ccccc21
inactive: NCI-H23 lung 98.2% | NCI-H322M lung 108% | HOP-62 NSCLC 96.3% | NCI-H460 lung 101% | HOP-92 NSCLC 106% | NCI-H522 lung 90.1% | A549/ATCC NSCLC 104% | 786-0 renal 99.9% | COLO 205 colon 111%

Cc1cc2cc3cc(C)c(N(C)C)cc3nc2cc1N(C)C
active: NCI-H460 lung 8.26% | HOP-92 NSCLC -37% | A549/ATCC NSCLC 7.53% | COLO 205 colon -23.8%
inactive: NCI-H23 lung 23.9% | NCI-H322M lung 22.3% | HOP-62 NSCLC 23.1% | 786-0 renal 28%

COc1ccc(-c2cc(/C=C3\C(=O)Nc4ccc(Cl)cc43)[nH]n2)cc1
active: NCI-H522 lung 9.37%
inactive: NCI-H23 lung 63.1% | NCI-H322M lung 77.3% | HOP-62 NSCLC 55.5% | NCI-H460 lung 37% | HOP-92 NSCLC 80.7% | A549/ATCC NSCLC 35.7% | 786-0 renal 82.3% | COLO 205 colon 37%

S=c1[nH]nc(CSc2ncnc3c2c(-c2ccccc2)cn3-c2ccc(Cl)cc2)o1
inactive: NCI-H23 lung 92.7% | NCI-H322M lung 97.9% | HOP-62 NSCLC 91% | NCI-H460 lung 99.4% | HOP-92 NSCLC 92.9% | A549/ATCC NSCLC 98.5% | 786-0 renal 102% | COLO 205 colon 99.1%

COc1cccc(-n2cc(-c3nc(Nc4cc(C)[nH]n4)c4ccccc4n3)nn2)c1
active: NCI-H522 lung 9.97%
inactive: NCI-H23 lung 61.1% | NCI-H322M lung 52.2% | HOP-62 NSCLC 50.2% | NCI-H460 lung 44.9% | HOP-92 NSCLC 35.8% | A549/ATCC NSCLC 35.9% | 786-0 renal 51.4% | COLO 205 colon 85.8%

CCC(=O)OCc1cccc(OC)c1
inactive: NCI-H23 lung 107% | NCI-H322M lung 108% | HOP-62 NSCLC 87.9% | NCI-H460 lung 95.8% | HOP-92 NSCLC 76.4% | NCI-H522 lung 94.5% | A549/ATCC NSCLC 113% | 786-0 renal 102% | COLO 205 colon 111%

CCCCCCCCCCCCN1CCCC(C)C1 (stereo not drawn)
inactive: NCI-H23 lung 80.3% | NCI-H322M lung 87.2% | HOP-62 NSCLC 89.1% | NCI-H460 lung 106% | HOP-92 NSCLC 73% | NCI-H522 lung 69.3% | A549/ATCC NSCLC 91.4% | 786-0 renal 85.9% | COLO 205 colon 82.2%

Cc1cc(Cl)ccc1Nc1nc(C(F)(F)F)ccc1C(=O)N/N=C/c1ccc(F)cc1
inactive: NCI-H226 lung 22.9% | A549/ATCC NSCLC 16.5% | COLO 205 colon 13.9%
active: NCI-H322M lung 9.9% | HOP-62 NSCLC 5.92% | NCI-H460 lung 2.29% | HOP-92 NSCLC -18.1% | NCI-H522 lung -9.21% | 786-0 renal -50.7%

COC1C/C(=N\O)C2OC(c3ccccc3)OCC2O1 (stereo not drawn)
inactive: NCI-H226 lung 103% | NCI-H322M lung 99.9% | HOP-62 NSCLC 114% | NCI-H460 lung 112% | HOP-92 NSCLC 90.7% | NCI-H522 lung 97.3% | A549/ATCC NSCLC 88.3% | 786-0 renal 104% | COLO 205 colon 107%

C=C1CC2(OC1=O)C(=O)N(CCCCCCCCCCCCN1C(=O)C3(CC(=C)C(=O)O3)c3ccccc31)c1ccccc12 (stereo not drawn)
inactive: NCI-H226 lung 78.6% | NCI-H322M lung 95.1% | HOP-62 NSCLC 94.1% | NCI-H460 lung 73.1% | HOP-92 NSCLC 42.2% | NCI-H522 lung 16.2% | A549/ATCC NSCLC 97.6% | 786-0 renal 99.1% | COLO 205 colon 82.6%

Nc1cc(O)cc2cccnc12
inactive: NCI-H226 lung 94.4% | NCI-H322M lung 104% | HOP-62 NSCLC 86.6% | NCI-H460 lung 67.6% | HOP-92 NSCLC 103% | NCI-H522 lung 50.6% | A549/ATCC NSCLC 86.3% | 786-0 renal 105% | COLO 205 colon 113%

O=[N+]([O-])c1c(F)cccc1Nc1cccc(F)c1
inactive: NCI-H226 lung 94.7% | HOP-62 NSCLC 102% | NCI-H460 lung 107% | HOP-92 NSCLC 94.6% | NCI-H522 lung 92% | A549/ATCC NSCLC 106% | 786-0 renal 93.9% | COLO 205 colon 121%

CCCCCCCCOC(=O)CC[C@@H](C)[C@H]1CC[C@H]2[C@@H]3[C@H](OC(=O)CCN)C[C@@H]4C[C@H](OC(=O)CCN)CC[C@]4(C)[C@H]3C[C@H](OC(=O)CCN)[C@]12C
inactive: NCI-H226 lung 89.8% | NCI-H322M lung 71.4% | HOP-62 NSCLC 37.7% | NCI-H460 lung 73.7% | HOP-92 NSCLC 40.7% | NCI-H522 lung 10.8% | A549/ATCC NSCLC 81.3% | 786-0 renal 99.1% | COLO 205 colon 66.4%

CC(=O)Oc1ccc(Nc2c3ccccc3nc3ccccc23)cc1
inactive: NCI-H322M lung 19.9% | HOP-62 NSCLC 11.2% | 786-0 renal 16.5%
active: NCI-H226 lung -59.2% | NCI-H460 lung -26.5% | HOP-92 NSCLC -3.96% | NCI-H522 lung -69.7% | A549/ATCC NSCLC -23.7% | COLO 205 colon 3.96%

COc1cccc(-c2nc3sccn3c2-c2ccnc(NCCCNS(=O)(=O)c3ccc(Cl)cc3)c2)c1
inactive: NCI-H226 lung 42% | NCI-H322M lung 74.4% | HOP-62 NSCLC 88.7% | NCI-H460 lung 49.9% | HOP-92 NSCLC 72% | A549/ATCC NSCLC 40.8% | 786-0 renal 58.4% | COLO 205 colon 44.9%

c1ccc(CSc2ncnc3nc[nH]c23)nc1
inactive: NCI-H226 lung 91.4% | NCI-H322M lung 103% | HOP-62 NSCLC 92.2% | NCI-H460 lung 104% | HOP-92 NSCLC 135% | NCI-H522 lung 82.7% | A549/ATCC NSCLC 106% | 786-0 renal 92.4% | COLO 205 colon 121%
